How the values were obtained:
[1] = target: YAP1 169-207, P46937
[2] = target: TSG101 1-145, Q99816
[3] = target: TLN1 309-401, Q9Y490
Sequence of TLN1 309-401, Q9Y490 (Q9Y490 309-401): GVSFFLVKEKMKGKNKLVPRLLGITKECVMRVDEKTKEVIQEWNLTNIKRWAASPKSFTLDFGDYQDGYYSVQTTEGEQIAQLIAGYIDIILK

Sequence of YAP1 169-207, P46937 (P46937 169-207): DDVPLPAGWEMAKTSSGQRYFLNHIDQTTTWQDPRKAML
Sequence of TSG101 1-145, Q99816 (Q99816 1-145): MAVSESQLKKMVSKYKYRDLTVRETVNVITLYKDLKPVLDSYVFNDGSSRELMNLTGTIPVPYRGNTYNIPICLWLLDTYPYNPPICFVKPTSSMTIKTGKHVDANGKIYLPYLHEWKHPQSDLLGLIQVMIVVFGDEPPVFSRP

LPQYNNAPPPQAAVQQ [ERVK-6, Q7LDI9]
selected by phage display [1]: confidence 2 (active)

LNPTAPPSRQGSELHE [ERVK-9, P63128]
selected by phage display [2]: confidence 2 (active)

GDTEAWQFPVMLEPMP [ERVK-21, P62683]
selected by phage display [3]: confidence 2 (active)

From paper PMC8769072, “Proteome‐scale mapping of binding sites in the unstructured regions of the human proteome” (Molecular Systems Biology, 2022)
